AddAB inh: less growth of phage-infected E. coli with AddAB | E. coli expressing H. pylori AddAB, absorbance growth | hit rate 0.29% among 330,000 | inhibition, % at 11.9 µM; in the data active = inhibition above about 12%
phage Ecoli inh: E. coli growth loss with phage present; growth absorbance; inhibition, % at 11.9 µM; hit rate 0.26% among 360,000; AID 651602; in the data active = inhibition above about 11%
E coli growth-1: bacterial growth inhibition, counter-screen for AddAB inhibitors | E. coli V3065 growth, OD600 absorbance, 18 h | inhibition, % at 11.9 µM | hit rate 0.27% among 330,000 | AID 449728;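 active = inhibition above the campaign's mean inhibition across all tested compounds plus 3 SD, cut at about 9.9% in these data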;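 also: uninfected addAB+ strain grown without phage in ampicillin broth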
E coli growth-2: inhibitors of Escherichia coli growth; OD600, 23 h; active compounds read low; OD600 absorbance (concentration not given with the values); AID 1053175; hit rate 0.21% among 330,000;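 active = OD600 absorbance below the run mean of sample wells minus 3.6 SD, in any replicate, cut at about 0.56 in these data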
Tat export inh: E. coli Tat transport inhibition | E. coli MC4100 TorA-mCherry Tat export, fluorescence | hit rate 0.036% among 340,000 | AID 488895 | inhibition, % at 10 µM;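 active = mean replicate inhibition at least 50% and at least half of replicates individually reaching 50%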;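 also: exported cargo escapes ClpAP degradation while cytoplasmic cargo is degraded and loses fluorescence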
RecBCD conf: confirmation: growth loss of phage-infected RecBCD+ E. coli (RecBCD inhibitor screen) | shares compounds with phage Ecoli inh | E. coli V66 + T4 2- phage, growth OD | hit rate 45% among 890 | inhibition, % at 11.9 µM;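 active = mean inhibition over triplicates exceeding the hit threshold derived in the original primary screen, cut at about 11% in these data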
Ecoli viability: bacterial viability inhibition counter-screen for RecBCD; shares compounds with phage Ecoli inh; E. coli viability, absorbance (OD) growth; hit rate 29% among 890; inhibition, % at 11.9 µM; in the data active = inhibition above about 20%;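 also: E. coli strain V66 grown with compound alone and no phage infection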
AddAB phage OD: growth loss of phage-infected AddAB E. coli, RecBCD counter-screen | shares compounds with phage Ecoli inh | E. coli expressing H. pylori AddAB + T4 phage, OD growth; gene 2 mutant T4, recBCD-deleted host | inhibition, % at 11.9 µM | hit rate 45% among 890 | AID 651984;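 active = mean inhibition above the solvent-only control wells' mean plus 3 SD, cut at about 22% in these data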;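 also: higher means less bacterial growth from phage killing when AddAB is blocked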
Of the large screens only hits and unclear results are named; the others gave an inactive call (follow-up assays come after a bar, where shown); ! = a repeat was not active. Hits are enriched below; roughly 0.5% of the tested compounds scored in any of these assays.

Nc1nonc1-n1nnc(C(=O)N/N=C/c2cc(Br)ccc2O)c1CNc1ccccc1	phage Ecoli inh 12 (no result: E coli growth-2) | RecBCD conf inactive | Ecoli viability inactive | AddAB phage OD inactive
Cn1nc(-c2ccccn2)nc2c(=O)n(C)c(=O)nc1-2	none
CCN(CC)CC1CN(N=Cc2ccc([N+](=O)[O-])o2)C(=O)O1 (stereo not drawn)	phage Ecoli inh 38.9, E coli growth-2 0.0635 (no result: AddAB inh, E coli growth-1) | RecBCD conf 41.1 | Ecoli viability 59.4 | AddAB phage OD 101.6
Nc1ncnc2c1ncn2[C@@H]1O[C@H](C(=O)N[C@H]2c3ccccc3C[C@H]2O)[C@@H](O)[C@H]1O	none (no result: AddAB inh, E coli growth-1, E coli growth-2, Tat export inh)
O=C(NNS(=O)(=O)c1ccc(F)cc1)c1cc(Cl)ccc1O	phage Ecoli inh 15.0 (no result: AddAB inh, E coli growth-1) | RecBCD conf inactive | Ecoli viability inactive | AddAB phage OD inactive
O=C1C=CC(n2cc(F)c(=O)[nH]c2=O)O1 (stereo not drawn)	phage Ecoli inh 24 (no result: AddAB inh, E coli growth-1, E coli growth-2, Tat export inh) | RecBCD conf 32 | Ecoli viability 22 | AddAB phage OD 46
CC(=NNC(=S)Nc1ccccc1)c1ccccn1	phage Ecoli inh 15.6 (no result: AddAB inh, E coli growth-1, E coli growth-2, Tat export inh) | RecBCD conf inactive | Ecoli viability inactive | AddAB phage OD inactive
CCCOC(=O)c1ccc(NC(=O)CSC2=Nc3ccccc3C3CC=NN23)cc1 (stereo not drawn)	none
CC(=O)NC(c1ccco1)c1cc(Cl)c2cccnc2c1O (stereo not drawn)	none (no result: AddAB inh, E coli growth-1, E coli growth-2, Tat export inh)
Cc1cc(NC(c2cccnc2)c2ccc3cccnc3c2O)no1 (stereo not drawn)	phage Ecoli inh 13 | RecBCD conf inactive | Ecoli viability inactive | AddAB phage OD inactive
CC(C)(C)Nc1ncnc2sc(-c3ccccc3)cc12	none
Nc1ncnc2c1ncn2[C@@H]1O[C@H](CO)[C@@H](O)[C@@H]1O	none (no result: E coli growth-2)
O=C(O)c1cn(-c2ccc(F)cc2)c2cc(N3CCNCC3)c(F)cc2c1=O	phage Ecoli inh 99, Tat export inh 114 (no result: AddAB inh, E coli growth-1, E coli growth-2) | RecBCD conf 102 | Ecoli viability 103 | AddAB phage OD 103
C[C@@H](C(=O)Nc1ccc(OC(F)F)c(Cl)c1)N1C(=O)C2CC=CCC2C1=O (stereo partly drawn)	none
O=C(c1ccc(NS(=O)(=O)c2ccc3c(c2)OCCO3)cc1)N1CCCCC1	none
Cc1onc(-c2ccccc2)c1C(=O)NN=Cc1cc(Cl)cc(Cl)c1O	phage Ecoli inh 11 (no result: AddAB inh, E coli growth-1, E coli growth-2, Tat export inh) | RecBCD conf inactive | Ecoli viability inactive | AddAB phage OD inactive
Cc1ccc(S(=O)(=O)[N-]c2nc3ccccc3nc2-[n+]2cc(C)cc(C)c2)cc1	none
O=C(/C=C/c1ccccc1)NC(=S)NNC(=O)c1cccnc1	none
Cc1ccc(NC(=O)c2ccc(Cl)cc2[N+](=O)[O-])nc1	none
Nn1c(SCc2cccc(Br)c2)nnc1-c1ccncc1	phage Ecoli inh 99.6 | RecBCD conf inactive | Ecoli viability inactive | AddAB phage OD inactive
CC(C)(C)c1nnc(N/N=C/c2cc(Br)ccc2O)n(N)c1=O	phage Ecoli inh 11.6 (no result: E coli growth-2) | RecBCD conf inactive | Ecoli viability inactive | AddAB phage OD 27.7
CC(=O)NC(c1ccc(Cl)cc1)c1ccc2cccnc2c1O (stereo not drawn)	phage Ecoli inh 20 (no result: AddAB inh, E coli growth-1) | RecBCD conf 12 | Ecoli viability inactive | AddAB phage OD inactive
CCc1ccc(NC(=O)CCC(=O)N2CCSc3ccccc32)cc1	phage Ecoli inh 14 | RecBCD conf inactive | Ecoli viability inactive | AddAB phage OD inactive
COc1ccc(CN(C(=O)c2ccc(-c3ccccc3)[nH]2)C(C(=O)NC(C)(C)C)c2ccncc2)cc1 (stereo not drawn)	none
CC(=NNc1nc2ccccc2s1)c1ccncn1	phage Ecoli inh 26.5 (no result: AddAB inh, E coli growth-1, E coli growth-2) | RecBCD conf 16.8 | Ecoli viability inactive | AddAB phage OD 25.3
CCOC(=O)CCC(=O)O[C@H]1[C@H](O[C@@H]2[C@@H](C)[C@H](O[C@H]3C[C@@](C)(OC)[C@@H](O)[C@H](C)O3)[C@@H](C)C(=O)O[C@H](CC)[C@@](C)(O)[C@H](O)[C@@H](C)C(=O)[C@H](C)C[C@@]2(C)O)O[C@H](C)C[C@@H]1N(C)C	AddAB inh 25, phage Ecoli inh 26, E coli growth-1 22 (no result: E coli growth-2) | RecBCD conf 14 | Ecoli viability inactive | AddAB phage OD inactive
O=S(=O)(Oc1ccccc1)c1cccnc1	phage Ecoli inh 100.7 | RecBCD conf inactive | Ecoli viability inactive | AddAB phage OD inactive
O=[N+]([O-])c1ccc(NC(=S)NCCc2ccccc2)cc1	none
N#CC1=C(N)OC2=C(C(=O)CC(c3ccccc3)C2)C1c1ccoc1 (stereo not drawn)	none
Cc1ccc(NC(=O)CCCSc2nc3ccccc3[nH]2)cc1	phage Ecoli inh 12, E coli growth-1 14 | RecBCD conf inactive | Ecoli viability inactive | AddAB phage OD inactive
CSc1nc2ccc(Cl)cc2[nH]1	none
O=C(CSc1ccc(-c2ccccn2)nn1)Nc1cccc(F)c1	phage Ecoli inh 12, E coli growth-1 11 | RecBCD conf inactive | Ecoli viability inactive | AddAB phage OD inactive
Cc1ccc(-c2cc(C(=O)NN=C3CCCC3)c3ccccc3n2)cc1	none
N#CCCn1cc(/C=N/NC(=O)c2ccncc2)c(-c2ccc(F)cc2)n1	none (no result: E coli growth-2)
COC(=O)C1=C(C)N(C(C)C)C(=O)C1(NC(C)=O)C(F)(F)F (stereo not drawn)	none
C=CCNS(=O)(=O)c1ccc2c(c1)n(C)c(=O)n2C	none
Cc1cn([C@H]2C=C[C@@H](CO)O2)c(=O)[nH]c1=O	phage Ecoli inh 22.0 | RecBCD conf 15.9 | Ecoli viability inactive | AddAB phage OD 50.8
COc1ccc(-c2oc3ccccc3c(=O)c2OC(C)=O)cc1	phage Ecoli inh 11, E coli growth-1 12 | RecBCD conf inactive | Ecoli viability inactive | AddAB phage OD inactive
Cc1cn(C2CCC(CO)O2)c(=O)[nH]c1=O (stereo not drawn)	phage Ecoli inh 24.1 (no result: AddAB inh, E coli growth-1) | RecBCD conf 20.4 | Ecoli viability inactive | AddAB phage OD 60.2
O=C(NC(=S)N1CCN(c2ccc(O)cc2)CC1)c1ccco1	none
NS(=O)(=O)c1ccc(NC(=S)Nc2ccc(S(=O)(=O)Nc3nccs3)cc2)cc1	phage Ecoli inh 11.4 (no result: AddAB inh, E coli growth-1, E coli growth-2, Tat export inh) | RecBCD conf inactive | Ecoli viability inactive | AddAB phage OD inactive
CC(C)(C)OC(=O)NC(CC(=O)OCc1ccccc1)C(=O)O (stereo not drawn)	none
CC(=O)Nc1cccc(C(=O)/C=C/c2ccc(/C=C/C(=O)c3cccc(NC(C)=O)c3)cc2)c1	none (no result: E coli growth-2, Tat export inh)
Oc1c(I)cc(Cl)c2cccnc12	AddAB inh 31, phage Ecoli inh 32, E coli growth-1 44, E coli growth-2 0.12 | RecBCD conf 43 | Ecoli viability 49 | AddAB phage OD 40
CC(=O)c1cn(CC(=O)Nc2ccccc2)c2ccccc12	AddAB inh 14, phage Ecoli inh 12, E coli growth-1 11 | RecBCD conf inactive | Ecoli viability inactive | AddAB phage OD inactive
Cc1cccc(CS(=O)(=O)Cc2ccc(C(=O)NCCN3CCCCC3C)o2)c1 (stereo not drawn)	none
Cc1ccc(/C=C/C(=O)c2c(C)nc3ccccn23)cc1	phage Ecoli inh 12 | RecBCD conf inactive | Ecoli viability inactive | AddAB phage OD inactive
CCOC(=O)C1=C(O)/C(=C/c2cc(OC)c(OC)c(OC)c2)SC1=Nc1ccc(OC)cc1	none
COc1ccccc1NC(=O)CN(Cc1ccco1)C(=O)c1ccc(=O)[nH]c1	none
COC(=O)c1ccc(NC(=O)Nc2cccc(F)c2)cc1	phage Ecoli inh 12 | RecBCD conf inactive | Ecoli viability inactive | AddAB phage OD inactive
O=C(O)Cn1cc(F)c(=O)[nH]c1=O	none (no result: phage Ecoli inh, Tat export inh)
Fc1ccc(CNC(=S)Nc2ccc(Cl)cc2)cc1	phage Ecoli inh 11.6 | RecBCD conf inactive | Ecoli viability inactive | AddAB phage OD inactive
COc1ccc(C(=O)N2CCN=C2SCc2cccnc2)c(OC)c1	none

Source: PubChem BioAssay
